SMILES strings stand for the structures. A number with no mark means an inactive call. Active and inactive are the calls of the source. Rule as the data show it: active = log2 fold change growth below about -1.8; inactive = the rest.

This assay in a line: C. elegans growth inhibition, whole organism, log2 fold change (AID 1259336).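 Also: growth scored by imaging after five days at 20 °C.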 To be noted: anthelmintic screen, active compounds read low.
On to `C[C@H]1CS(=O)(=O)CCN1/N=C/c1ccc([N+](=O)[O-])o1`, for which the log2 fold change growth is 0.236.
The value for `Nc1ncnc2c1ncn2C[C@@H](O)[C@@H](O)C(=O)O` was -0.0899; that for `CCc1nc2ccccc2n1C[C@H](O)COc1cc(C)ccc1Cl` was 0.0644; that for `O=C(N[C@H](Cc1ccccc1)C(=O)Nc1ccccc1N1CCOCC1)c1cccs1` was 0.306.
Turning to `CC(C)(C)c1ccc(N[C@@H]2CCCC[C@H]2NC(=O)c2ccco2)cc1`, the log2 fold change growth is 0.519.
Consider `Cc1[nH]n2c(=O)c3c(nc2c1-c1ccc(F)cc1)CCCC3`, for which the log2 fold change growth was -0.19.
The value for `Cc1cc2nc(NC(=O)C(C)(C)C)nc(Cl)c2n1Cc1ccc(Cl)cc1` was 0.316; that for `COC(=O)c1cccc2oc(-c3cccc(OC)c3NC(=O)c3cc(-c4ccccc4)on3)nc12` was -0.13; that for `O=S(=O)(c1ccc(Cl)cc1)N1CCN(C(=S)NCc2ccco2)CC1` was -0.203.
The value for `COc1ccc(C2=NCCN2)cc1-c1cn(-c2cccc(C3=NCCN3)c2)nn1` was 0.077; that for `COc1cccc(-c2cc3c(Nc4cccnc4)nccc3[nH]2)c1` was 0.319; that for `O=C([C@@H](c1ccc(Cl)cc1)c1cccnc1)N1CCN(c2ccc(C(F)(F)F)cc2)CC1` was -0.994.
The value for `COc1ccc(O[C@@H](C)C(=O)Nc2ccc(Cl)cc2C)cc1` was 0.539.
With `Cc1cc(NCC(C)C)c2[nH]nc(-c3ccccc3)c2n1`, the log2 fold change growth is 0.0984.
The figure for `Cc1cc(Nc2ccncc2)n2nc(C)c(-c3ccccc3Cl)c2n1` is -0.496; for `CN1CCCN([C@@H](c2ccccc2)c2ccc(Cl)cc2)CC1` it is 0.517.
The figure for `O=C1N(Cc2cc3ccccc3s2)C[C@H]2CN(Cc3ccccc3)CCN12` is -0.864; for `O=C(Nc1ccc2c(c1)B(O)OC2)c1ccccc1C(F)(F)F` it is -8.94 (active); for `COc1ccc(-c2nc(-c3cccc(NC(=O)Cc4ccc(F)cc4)c3)no2)cc1OC` it is -0.107.
The figure for `CN1CCN(c2cc(-c3ccc(F)cc3)nc(-c3ccncc3)n2)CC1` is -1.96 (active); for `O=C(Nc1nnc(-c2ccc(Cl)cc2)o1)c1cccc(C(F)(F)F)c1` it is -1.36; for `Brc1cncc(-c2cc(NCCCn3ccnc3)nc(-c3ccccc3)n2)c1` it is -1.17.
As for `CCOC(=O)c1c(NC(=O)c2c(F)c(F)c(F)c(F)c2F)sc(C(N)=O)c1C`, the log2 fold change growth is 0.119.
The figure for `COc1cc(-c2cc(-c3ccc(S(C)(=O)=O)cc3)cnc2N)ccc1O` is -0.318; for `Cc1ccc2nc(C)c(-c3ccn(Cc4ccccc4)n3)n2c1` it is 0.192.
Regarding `COc1ccc(C2(C(=O)Nc3ccc(Br)cc3)CCCC2)cc1`, the log2 fold change growth is -0.749.
On to `Cn1c(=O)c2c(S(C)(=O)=O)snc2n(C)c1=O`, for which the log2 fold change growth is 0.155.
The figure for `NCCC[C@@](N)(C(=O)O)C(F)F` is 0.109; for `CS(=O)(=O)N1CCC(CCn2nc(Cc3cccc4ccccc34)c3c(N)ncnc32)CC1` it is -1.16.
The value for `C[C@H](Oc1ccccc1)C(=O)Nc1nc(-c2ccccn2)cs1` was -0.519; that for `Cc1cc(OCC(=O)NCc2ccccc2)c2cc(Br)ccc2n1` was 0.232; that for `Cc1nnc(NCc2cccc(Cl)c2)c2ccccc12` was 0.138.
The figure for `Cc1ccc(S(=O)(=O)Nc2ccc(CN3CCN(C(=O)c4cccc(C#N)c4)CC3)cc2)cc1` is 0.152; for `CN1CCN(S(=O)(=O)c2ccc(-c3ccc4c(Nc5ncc(Cl)cn5)ccnc4c3)cc2)CC1` it is 0.346.
Take `O=C(NCCc1ccn(-c2ccccc2)n1)C1CCCCC1`: the log2 fold change growth was 0.0936.
For the molecule `Cc1cc(C)nc(-n2nc(C)cc2Nc2ccccc2)n1`, the log2 fold change growth was 0.0497.
The value for `Cc1ncc(-c2ccnc(Nc3ccc(S(C)(=O)=O)cc3)n2)n1C(C)C` was 0.268; that for `CCNC(=O)[C@H](C)Nc1nc(-c2cccnc2)nc2sc(C)c(C)c12` was 0.136.

The record behind these values is PubChem BioAssay AID1259336 (Sattelle Laboratory, UCL Respiratory, Division of Medicine, …, 2017).
